In the supplement of paper PMC10646978:
± gives the standard deviation.

Columns and labels:
Conditions in all cases: modulator concentration 10 µM
[1] = tested on: RAW-Dual (murine macrophage reporter line); assay: NF-kB reporter (SEAP) activity fold change vs agonist alone; higher = enhanced NF-kB activity
In short: (§1)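 RAW-Dual murine macrophage reporter cells were seeded at 50 000 per well in 384-well plates and pre-incubated 1 hour at 37 °C with compound pin-transferred to 10 μM final. After 1 hour, a PRR agonist was added and cells incubated overnight. Supernatant NF-κB (SEAP, QUANTI-Blue, 620 nm absorbance) and IRF (Lucia luciferase, QUANTI-Luc, luminescence) signals were divided by the mean agonist-only control on the same plate to give fold change. Two replicate plates were averaged, with errors by propagation.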

[2] = tested on: RAW-Dual (murine macrophage reporter line); assay: IRF reporter (Lucia luciferase) activity fold change vs agonist alone; higher = enhanced IRF activity
In short: as §1

[3] = tested on: RAW-Dual (murine macrophage reporter line); assay: viability score (confluency relative to resting cells, overnight) (fraction); higher = more viable, active = viable (0.7 or more)
In short: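 Compound was added at a final 10 μM to RAW-Dual macrophages in 384-well plates and left overnight. Confluency was imaged with IncuCyte, and two masks were generated in IncuCyte software over all imaged wells. Each viability score is confluency relative to resting cells, and a compound met the cutoff only when both masks were above 70% of resting cells.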

[4] = agonist: CpG ODN 1826 0.5 ug/mL

Row | Compound | NF-kB reporter [1, 4] | NF-kB reporter ([1]; agonist: LPS 0.1 ug/mL) | NF-kB reporter ([1]; agonist: MPLA […]) | IRF reporter ([2]; agonist: 3'3'-cGAMP 10 ug/mL) | IRF reporter ([2]; agonist: LPS 0.1 ug/mL) | IRF reporter ([2]; agonist: MPLA […]) | viability score [3]
1 | CCN(CC)c1ccc(C=NNC(=O)c2ccc(O)cc2)c(O)c1 | 2.52 ± 0.2 | 1.31 ± 0.089 | 5.86 ± 0.2 | 0.2 ± 0.0075 | 0.845 ± 0.038 | 0.758 ± 0.12 | 0.577 (inactive)
2 | Cc1ccc(NS(=O)(=O)c2cc3c4c(cccc4c2)C(=O)NC3=O)cc1C | 0.535 ± 0.034 | 0.381 ± 0.03 | 0.875 ± 0.025 | 0.532 ± 0.033 | 0.908 ± 0.092 | 0.815 ± 0.14 | 0.802 (active)
3 | Cc1ccc(CSCCNC(=O)CN(c2cccc(C)c2)S(C)(=O)=O)cc1 | 0.951 ± 0.09 | 1.01 ± 0.056 | 0.99 ± 0.061 | 0.998 ± 0.025 | 1.44 ± 0.2 | 1.15 ± 0.2 | 1 (active)
4 | COc1ccccc1OCCNCC(O)COc1cccc2[nH]c3ccccc3c12 (stereo unspecified) | 0.0926 ± 0.0072 | 0.894 ± 0.057 | 0.892 ± 0.084 | 1.26 ± 0.086 | 1.53 ± 0.11 | 1.53 ± 0.16 | 0.957 (active)
5 | Cc1ccc(NC(=O)Nc2c(C)nc(N3CCN(C)CC3)nc2C)cc1F | 0.993 ± 0.049 | 1.03 ± 0.11 | 0.818 ± 0.037 | 0.925 ± 0.046 | 1.21 ± 0.083 | 1.17 ± 0.15 | 0.97 (active)
6 | CC1CCc2c(oc3ccc(NS(=O)(=O)c4ccc(F)cc4)cc23)C1 (stereo unspecified) | 0.607 ± 0.1 | 0.626 ± 0.075 | 0.918 ± 0.032 | 0.853 ± 0.035 | 0.643 ± 0.11 | 1.76 ± 0.23 | 0.144 (inactive)
7 | COc1ccc(CCn2c(C)c(C)n3c4c(=O)n(CCC(C)C)c(=O)n(C)c4nc23)cc1OC | 0.95 ± 0.07 | 1.01 ± 0.12 | 1.15 ± 0.14 | 1.03 ± 0.048 | 1.37 ± 0.24 | 1.57 ± 0.44 | 0.95 (active)
8 | CNC(CC(=O)O)C(=O)O (stereo unspecified) | 0.986 ± 0.073 | 1.08 ± 0.073 | 0.978 ± 0.028 | 0.943 ± 0.054 | 0.942 ± 0.094 | 0.948 ± 0.078 | 1 (active)
9 | O=C(O)c1cc(Nc2ccnc3cc(Cl)ccc23)ccc1O | 1.04 ± 0.082 | 1.02 ± 0.088 | 0.932 ± 0.044 | 0.963 ± 0.05 | 1.02 ± 0.056 | 0.96 ± 0.18 | 1 (active)
10 | COc1cc2nc(N3CCN(C(=O)C4COc5ccccc5O4)CC3)nc(N)c2cc1OC.CS(=O)(=O)O (stereo unspecified) | 0.103 ± 0.014 | 1.29 ± 0.2 | 1.2 ± 0.082 | 0.273 ± 0.017 | 1.44 ± 0.33 | 1.97 ± 0.15 | 0.914 (active)
11 | CN(C)Cc1ccc(S(=O)(=O)n2ccc(/C=C/C(=O)NO)c2)cc1 | 0.517 ± 0.028 | 0.946 ± 0.11 | 1.25 ± 0.12 | 1.3 ± 0.12 | 1.49 ± 0.18 | 1.6 ± 0.36 | 0.334 (inactive)
12 | COc1ccc(CCC(=O)NCc2nc(N(C)C)nc(N3CCCCC3)n2)cc1 | 0.8 ± 0.074 | 1.11 ± 0.11 | 0.881 ± 0.033 | 0.801 ± 0.029 | 1.01 ± 0.078 | 0.661 ± 0.12 | 1 (active)
13 | O=c1oc2cc(O)ccc2s1 | 1.11 ± 0.088 | 1.02 ± 0.07 | 1.02 ± 0.026 | 0.911 ± 0.05 | 0.962 ± 0.067 | 0.827 ± 0.074 | 1 (active)
14 | O=S1(=O)CCC(NCc2ccccc2C(F)(F)F)C1 (stereo unspecified) | 0.997 ± 0.095 | 1.13 ± 0.11 | 0.978 ± 0.08 | 1.02 ± 0.071 | 1.03 ± 0.092 | 1.04 ± 0.32 | 1 (active)
15 | CC(C)(C)N.CCCC(NC(C)C(=O)N1C(C(=O)O)CC2CCCCC21)C(=O)OCC (stereo unspecified) | 0.927 ± 0.074 | 0.864 ± 0.15 | 0.947 ± 0.094 | 0.996 ± 0.036 | 1.21 ± 0.16 | 1.3 ± 0.18 | 1.02 (active)
16 | CN(Cc1cnc2nc(N)nc(N)c2n1)c1ccc(C(=O)NC(CCC(=O)O)C(=O)O)cc1 (stereo unspecified) [Prestw-373] | 0.987 ± 0.24 | 0.701 ± 0.04 | 0.87 ± 0.072 | 0.614 ± 0.037 | 1.16 ± 0.19 | 1.01 ± 0.13 | 0.791 (active)
17 | O=C(CCn1c(=O)oc2ccccc21)Nc1ccccc1 | 1.03 ± 0.17 | 1.22 ± 0.19 | 0.881 ± 0.08 | 0.969 ± 0.032 | 1.16 ± 0.19 | 1.06 ± 0.13 | 0.998 (active)
18 | COc1ccccc1C1C(C(C)=O)=C(O)C(=O)N1CCN(C)C (stereo unspecified) | 0.967 ± 0.054 | 1.07 ± 0.072 | 0.947 ± 0.057 | 0.958 ± 0.032 | 1.48 ± 0.24 | 1.25 ± 0.12 | 0.988 (active)
